# According to ChEMBL document CHEMBL2218924, “A broad activity screen in support of a chemogenomic map for kinase signalling research and drug discovery” (Biochem J, 2013):
# Experiments:
# [1] = target: T1, Ephrin type-A receptor 3 (Homo sapiens) (UniProt P29320); conditions: at 10 µM
# T1 sequence (whole entry): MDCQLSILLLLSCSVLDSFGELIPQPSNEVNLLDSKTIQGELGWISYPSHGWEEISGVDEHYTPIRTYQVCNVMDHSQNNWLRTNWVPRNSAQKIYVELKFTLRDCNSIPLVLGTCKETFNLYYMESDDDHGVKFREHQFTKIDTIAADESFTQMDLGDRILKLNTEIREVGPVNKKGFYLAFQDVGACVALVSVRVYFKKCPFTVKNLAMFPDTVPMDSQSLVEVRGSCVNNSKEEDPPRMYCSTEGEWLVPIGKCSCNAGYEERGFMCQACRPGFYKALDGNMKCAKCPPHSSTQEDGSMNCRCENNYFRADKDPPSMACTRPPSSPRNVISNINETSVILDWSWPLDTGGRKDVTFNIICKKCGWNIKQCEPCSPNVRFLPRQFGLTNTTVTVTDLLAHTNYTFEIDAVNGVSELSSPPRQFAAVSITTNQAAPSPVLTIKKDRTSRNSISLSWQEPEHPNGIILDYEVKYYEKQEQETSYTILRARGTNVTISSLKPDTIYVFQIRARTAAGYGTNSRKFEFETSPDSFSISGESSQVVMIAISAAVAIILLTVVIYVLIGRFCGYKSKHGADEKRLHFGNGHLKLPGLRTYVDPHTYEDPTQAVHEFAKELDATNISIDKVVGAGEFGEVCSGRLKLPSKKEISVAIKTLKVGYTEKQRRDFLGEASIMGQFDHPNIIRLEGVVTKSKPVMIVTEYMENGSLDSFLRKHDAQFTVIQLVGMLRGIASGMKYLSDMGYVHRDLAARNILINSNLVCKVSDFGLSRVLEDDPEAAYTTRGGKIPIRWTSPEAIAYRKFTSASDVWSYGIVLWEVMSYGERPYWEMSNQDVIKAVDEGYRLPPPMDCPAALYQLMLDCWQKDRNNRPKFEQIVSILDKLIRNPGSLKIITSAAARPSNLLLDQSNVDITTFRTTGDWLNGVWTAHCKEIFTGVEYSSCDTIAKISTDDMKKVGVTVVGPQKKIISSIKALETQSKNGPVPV
# [2] = target: Ephrin type-A receptor 4 (Homo sapiens) (UniProt P54764); conditions: at 10 µM
# [3] = target: Ephrin type-A receptor 5 (Homo sapiens) (UniProt P54756); conditions: at 1 µM
# [4] = target: Ephrin type-A receptor 5 (Homo sapiens) (UniProt P54756); conditions: at 10 µM
# [5] = target: Ephrin type-A receptor 7 (Homo sapiens) (UniProt Q15375); conditions: at 1 µM
# [6] = target: Ephrin type-A receptor 7 (Homo sapiens) (UniProt Q15375); conditions: at 10 µM
# [7] = target: T2, Ephrin type-A receptor 8 (Homo sapiens) (UniProt P29322); conditions: at 1 µM
# T2 sequence (whole entry): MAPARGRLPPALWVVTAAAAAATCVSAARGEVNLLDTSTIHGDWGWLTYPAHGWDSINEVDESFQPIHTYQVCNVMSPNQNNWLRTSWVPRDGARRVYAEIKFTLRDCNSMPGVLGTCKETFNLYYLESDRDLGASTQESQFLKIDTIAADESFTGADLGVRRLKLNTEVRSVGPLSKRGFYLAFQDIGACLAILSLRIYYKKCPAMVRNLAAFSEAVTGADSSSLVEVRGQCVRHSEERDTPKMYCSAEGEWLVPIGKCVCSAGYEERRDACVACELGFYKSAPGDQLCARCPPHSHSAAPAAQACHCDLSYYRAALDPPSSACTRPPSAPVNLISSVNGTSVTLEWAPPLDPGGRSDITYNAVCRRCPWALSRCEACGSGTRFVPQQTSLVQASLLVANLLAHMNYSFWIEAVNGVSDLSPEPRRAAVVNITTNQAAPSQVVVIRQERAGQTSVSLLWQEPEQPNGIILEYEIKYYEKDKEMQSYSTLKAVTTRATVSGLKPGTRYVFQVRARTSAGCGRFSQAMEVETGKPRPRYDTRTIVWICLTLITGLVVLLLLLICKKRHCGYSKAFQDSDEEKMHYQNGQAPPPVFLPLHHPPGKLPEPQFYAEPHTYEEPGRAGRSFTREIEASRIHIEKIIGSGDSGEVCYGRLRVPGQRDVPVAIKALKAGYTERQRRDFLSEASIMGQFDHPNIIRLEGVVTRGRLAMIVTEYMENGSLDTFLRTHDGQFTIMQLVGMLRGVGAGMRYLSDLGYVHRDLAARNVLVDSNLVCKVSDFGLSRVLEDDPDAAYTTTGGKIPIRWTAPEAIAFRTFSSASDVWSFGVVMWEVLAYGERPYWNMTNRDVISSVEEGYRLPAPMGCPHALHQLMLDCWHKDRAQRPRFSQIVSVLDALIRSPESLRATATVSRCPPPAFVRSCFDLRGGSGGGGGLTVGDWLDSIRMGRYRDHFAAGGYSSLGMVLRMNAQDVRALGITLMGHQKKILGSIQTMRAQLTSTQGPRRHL
# [8] = target: T2, Ephrin type-A receptor 8 (Homo sapiens); conditions: at 10 µM
# [9] = target: T3, Ephrin type-B receptor 1 (Homo sapiens) (UniProt P54762); conditions: at 10 µM
# T3 sequence (whole entry): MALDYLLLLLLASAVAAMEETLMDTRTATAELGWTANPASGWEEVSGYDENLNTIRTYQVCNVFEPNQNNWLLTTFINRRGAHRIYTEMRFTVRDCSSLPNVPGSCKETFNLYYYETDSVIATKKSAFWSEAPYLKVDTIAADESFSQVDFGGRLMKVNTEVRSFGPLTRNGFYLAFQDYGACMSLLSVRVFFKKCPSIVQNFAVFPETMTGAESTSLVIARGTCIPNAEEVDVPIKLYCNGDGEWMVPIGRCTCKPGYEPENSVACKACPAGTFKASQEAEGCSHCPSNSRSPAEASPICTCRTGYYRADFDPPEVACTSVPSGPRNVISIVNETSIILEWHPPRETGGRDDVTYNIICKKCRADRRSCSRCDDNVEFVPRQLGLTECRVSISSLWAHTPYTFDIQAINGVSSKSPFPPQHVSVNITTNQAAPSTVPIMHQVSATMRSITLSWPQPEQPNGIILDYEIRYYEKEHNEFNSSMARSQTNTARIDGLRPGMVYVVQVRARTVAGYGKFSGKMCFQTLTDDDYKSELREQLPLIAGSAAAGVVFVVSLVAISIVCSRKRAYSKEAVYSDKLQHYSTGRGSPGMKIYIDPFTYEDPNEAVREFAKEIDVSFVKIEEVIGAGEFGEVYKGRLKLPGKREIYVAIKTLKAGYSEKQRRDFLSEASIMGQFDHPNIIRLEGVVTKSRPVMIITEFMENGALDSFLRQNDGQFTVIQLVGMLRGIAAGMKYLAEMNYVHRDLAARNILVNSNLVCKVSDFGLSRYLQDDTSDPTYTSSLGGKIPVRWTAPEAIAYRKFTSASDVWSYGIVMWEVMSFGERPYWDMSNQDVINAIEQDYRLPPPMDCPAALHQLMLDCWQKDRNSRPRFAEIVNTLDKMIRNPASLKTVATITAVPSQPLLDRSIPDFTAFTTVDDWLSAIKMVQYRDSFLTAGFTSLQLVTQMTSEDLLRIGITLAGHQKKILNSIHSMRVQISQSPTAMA
# [10] = target: T4, Ephrin type-B receptor 2 (Homo sapiens) (UniProt P29323); conditions: at 1 µM
# T4 sequence (whole entry): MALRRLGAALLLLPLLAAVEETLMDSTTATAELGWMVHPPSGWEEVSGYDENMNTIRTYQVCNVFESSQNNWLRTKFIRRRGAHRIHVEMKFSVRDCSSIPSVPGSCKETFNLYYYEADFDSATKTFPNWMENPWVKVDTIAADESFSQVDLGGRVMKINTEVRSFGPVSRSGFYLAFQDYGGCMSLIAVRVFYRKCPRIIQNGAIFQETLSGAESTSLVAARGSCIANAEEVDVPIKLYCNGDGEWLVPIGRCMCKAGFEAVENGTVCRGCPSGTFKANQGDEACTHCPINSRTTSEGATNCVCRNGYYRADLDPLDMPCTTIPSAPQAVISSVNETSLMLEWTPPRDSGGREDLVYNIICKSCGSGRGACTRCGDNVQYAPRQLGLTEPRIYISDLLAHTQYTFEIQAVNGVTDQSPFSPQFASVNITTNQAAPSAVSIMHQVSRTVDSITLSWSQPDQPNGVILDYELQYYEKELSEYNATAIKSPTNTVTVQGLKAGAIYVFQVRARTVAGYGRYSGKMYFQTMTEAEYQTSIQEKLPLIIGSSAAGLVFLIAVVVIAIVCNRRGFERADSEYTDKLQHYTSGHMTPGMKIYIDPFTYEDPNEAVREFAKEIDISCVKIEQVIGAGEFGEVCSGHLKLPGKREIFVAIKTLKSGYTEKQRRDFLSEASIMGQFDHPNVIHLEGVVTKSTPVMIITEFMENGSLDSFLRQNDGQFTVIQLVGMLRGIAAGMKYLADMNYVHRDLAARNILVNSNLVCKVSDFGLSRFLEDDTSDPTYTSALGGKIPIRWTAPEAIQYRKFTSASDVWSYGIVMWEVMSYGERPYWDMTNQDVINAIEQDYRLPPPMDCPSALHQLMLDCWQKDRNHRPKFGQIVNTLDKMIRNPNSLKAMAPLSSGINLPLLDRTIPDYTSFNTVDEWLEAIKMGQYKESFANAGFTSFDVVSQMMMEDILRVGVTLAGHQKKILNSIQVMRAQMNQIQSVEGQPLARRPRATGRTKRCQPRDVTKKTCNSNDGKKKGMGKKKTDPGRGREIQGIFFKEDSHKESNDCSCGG
# [11] = target: T4, Ephrin type-B receptor 2 (Homo sapiens); conditions: at 10 µM
# [12] = target: T5, Ephrin type-B receptor 3 (Homo sapiens) (UniProt P54753); conditions: at 1 µM
# T5 sequence (whole entry): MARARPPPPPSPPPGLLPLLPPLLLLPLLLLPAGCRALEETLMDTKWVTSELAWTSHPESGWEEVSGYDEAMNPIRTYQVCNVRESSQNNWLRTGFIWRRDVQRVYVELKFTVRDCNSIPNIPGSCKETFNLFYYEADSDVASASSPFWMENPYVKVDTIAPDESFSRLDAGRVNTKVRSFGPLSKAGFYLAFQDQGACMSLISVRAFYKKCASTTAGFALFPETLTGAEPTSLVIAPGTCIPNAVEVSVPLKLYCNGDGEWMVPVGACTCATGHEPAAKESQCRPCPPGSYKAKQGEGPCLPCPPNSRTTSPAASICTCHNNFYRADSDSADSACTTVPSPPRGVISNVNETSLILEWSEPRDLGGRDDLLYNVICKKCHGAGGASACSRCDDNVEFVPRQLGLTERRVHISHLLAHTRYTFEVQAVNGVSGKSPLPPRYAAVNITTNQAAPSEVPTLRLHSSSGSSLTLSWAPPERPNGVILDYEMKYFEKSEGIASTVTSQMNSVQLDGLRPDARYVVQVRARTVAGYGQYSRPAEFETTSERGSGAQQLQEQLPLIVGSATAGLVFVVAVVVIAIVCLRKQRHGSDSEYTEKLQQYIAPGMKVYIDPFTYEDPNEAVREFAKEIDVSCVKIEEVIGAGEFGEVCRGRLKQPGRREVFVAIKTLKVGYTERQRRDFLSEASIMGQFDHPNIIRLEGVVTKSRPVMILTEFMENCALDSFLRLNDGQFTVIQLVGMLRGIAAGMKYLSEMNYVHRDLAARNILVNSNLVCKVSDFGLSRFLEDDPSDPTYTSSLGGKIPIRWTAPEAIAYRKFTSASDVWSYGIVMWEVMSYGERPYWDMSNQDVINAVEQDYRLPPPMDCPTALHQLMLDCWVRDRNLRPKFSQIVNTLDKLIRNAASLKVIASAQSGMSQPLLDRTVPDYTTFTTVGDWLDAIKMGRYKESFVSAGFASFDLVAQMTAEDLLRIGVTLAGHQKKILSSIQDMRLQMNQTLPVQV
# [13] = target: T5, Ephrin type-B receptor 3 (Homo sapiens); conditions: at 10 µM
# [14] = target: T6, Ephrin type-B receptor 4 (Homo sapiens) (UniProt P54760); conditions: at 1 µM
# T6 sequence (whole entry): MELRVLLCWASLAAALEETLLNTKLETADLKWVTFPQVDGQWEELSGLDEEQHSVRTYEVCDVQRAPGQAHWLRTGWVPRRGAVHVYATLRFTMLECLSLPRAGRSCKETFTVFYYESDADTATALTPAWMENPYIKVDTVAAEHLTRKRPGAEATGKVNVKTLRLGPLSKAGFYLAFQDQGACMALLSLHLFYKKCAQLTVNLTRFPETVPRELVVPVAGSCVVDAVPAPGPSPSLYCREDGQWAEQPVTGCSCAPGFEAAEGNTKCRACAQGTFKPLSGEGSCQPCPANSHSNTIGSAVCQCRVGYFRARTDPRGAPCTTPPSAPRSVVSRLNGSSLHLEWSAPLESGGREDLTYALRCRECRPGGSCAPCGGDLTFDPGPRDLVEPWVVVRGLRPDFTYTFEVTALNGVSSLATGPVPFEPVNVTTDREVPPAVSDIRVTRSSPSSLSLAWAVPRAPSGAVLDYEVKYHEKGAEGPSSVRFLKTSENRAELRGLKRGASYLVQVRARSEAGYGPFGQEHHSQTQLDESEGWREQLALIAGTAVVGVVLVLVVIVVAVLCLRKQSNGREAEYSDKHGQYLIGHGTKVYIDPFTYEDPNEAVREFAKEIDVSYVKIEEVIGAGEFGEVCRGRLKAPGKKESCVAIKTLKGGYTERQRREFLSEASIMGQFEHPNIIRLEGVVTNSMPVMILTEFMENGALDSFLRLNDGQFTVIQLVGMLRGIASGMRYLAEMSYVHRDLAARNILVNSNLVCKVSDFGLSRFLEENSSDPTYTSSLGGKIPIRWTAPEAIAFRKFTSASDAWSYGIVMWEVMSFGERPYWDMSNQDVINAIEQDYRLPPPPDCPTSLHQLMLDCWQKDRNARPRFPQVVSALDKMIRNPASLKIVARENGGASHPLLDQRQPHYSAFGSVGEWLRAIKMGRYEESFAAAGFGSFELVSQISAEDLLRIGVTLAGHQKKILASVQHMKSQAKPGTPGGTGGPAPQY
# [15] = target: T6, Ephrin type-B receptor 4 (Homo sapiens); conditions: at 10 µM
# [16] = target: Receptor tyrosine-protein kinase erbB-4 (Homo sapiens) (UniProt Q15303); conditions: at 1 µM
# [17] = target: Receptor tyrosine-protein kinase erbB-4 (Homo sapiens) (UniProt Q15303); conditions: at 10 µM
# [18] = target: Focal adhesion kinase 1 (Homo sapiens) (UniProt Q05397); conditions: at 1 µM
# Sequence of Ephrin type-A receptor 5 (Homo sapiens) (P54756 whole entry): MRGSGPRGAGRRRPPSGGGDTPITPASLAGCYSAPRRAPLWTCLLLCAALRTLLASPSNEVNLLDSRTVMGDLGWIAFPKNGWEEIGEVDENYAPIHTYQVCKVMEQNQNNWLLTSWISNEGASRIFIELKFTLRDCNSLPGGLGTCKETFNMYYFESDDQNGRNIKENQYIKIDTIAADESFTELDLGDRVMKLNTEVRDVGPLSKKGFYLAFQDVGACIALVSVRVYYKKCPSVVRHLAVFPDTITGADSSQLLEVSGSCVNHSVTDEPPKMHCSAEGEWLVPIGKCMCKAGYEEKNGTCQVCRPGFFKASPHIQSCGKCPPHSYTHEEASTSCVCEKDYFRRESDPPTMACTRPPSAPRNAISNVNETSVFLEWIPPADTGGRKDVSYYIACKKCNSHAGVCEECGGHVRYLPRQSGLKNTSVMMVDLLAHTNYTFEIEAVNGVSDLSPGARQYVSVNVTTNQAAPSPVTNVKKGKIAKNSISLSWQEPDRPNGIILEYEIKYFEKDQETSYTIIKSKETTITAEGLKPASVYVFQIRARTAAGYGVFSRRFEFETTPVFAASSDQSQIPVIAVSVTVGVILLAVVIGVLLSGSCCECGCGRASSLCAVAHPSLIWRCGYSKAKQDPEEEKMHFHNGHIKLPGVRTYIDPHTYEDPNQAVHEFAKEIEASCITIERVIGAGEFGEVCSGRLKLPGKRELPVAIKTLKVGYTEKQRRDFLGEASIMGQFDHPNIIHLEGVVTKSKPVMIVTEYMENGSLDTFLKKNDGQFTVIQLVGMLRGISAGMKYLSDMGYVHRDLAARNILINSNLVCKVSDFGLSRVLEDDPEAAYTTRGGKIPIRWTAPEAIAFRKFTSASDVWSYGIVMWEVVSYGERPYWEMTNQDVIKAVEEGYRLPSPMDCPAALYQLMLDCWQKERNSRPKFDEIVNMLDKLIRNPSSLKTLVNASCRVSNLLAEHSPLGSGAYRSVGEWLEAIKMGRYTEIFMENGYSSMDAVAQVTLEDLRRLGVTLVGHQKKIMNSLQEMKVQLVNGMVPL
# Sequence of Ephrin type-A receptor 7 (Homo sapiens) (Q15375 28-998 limits assumed): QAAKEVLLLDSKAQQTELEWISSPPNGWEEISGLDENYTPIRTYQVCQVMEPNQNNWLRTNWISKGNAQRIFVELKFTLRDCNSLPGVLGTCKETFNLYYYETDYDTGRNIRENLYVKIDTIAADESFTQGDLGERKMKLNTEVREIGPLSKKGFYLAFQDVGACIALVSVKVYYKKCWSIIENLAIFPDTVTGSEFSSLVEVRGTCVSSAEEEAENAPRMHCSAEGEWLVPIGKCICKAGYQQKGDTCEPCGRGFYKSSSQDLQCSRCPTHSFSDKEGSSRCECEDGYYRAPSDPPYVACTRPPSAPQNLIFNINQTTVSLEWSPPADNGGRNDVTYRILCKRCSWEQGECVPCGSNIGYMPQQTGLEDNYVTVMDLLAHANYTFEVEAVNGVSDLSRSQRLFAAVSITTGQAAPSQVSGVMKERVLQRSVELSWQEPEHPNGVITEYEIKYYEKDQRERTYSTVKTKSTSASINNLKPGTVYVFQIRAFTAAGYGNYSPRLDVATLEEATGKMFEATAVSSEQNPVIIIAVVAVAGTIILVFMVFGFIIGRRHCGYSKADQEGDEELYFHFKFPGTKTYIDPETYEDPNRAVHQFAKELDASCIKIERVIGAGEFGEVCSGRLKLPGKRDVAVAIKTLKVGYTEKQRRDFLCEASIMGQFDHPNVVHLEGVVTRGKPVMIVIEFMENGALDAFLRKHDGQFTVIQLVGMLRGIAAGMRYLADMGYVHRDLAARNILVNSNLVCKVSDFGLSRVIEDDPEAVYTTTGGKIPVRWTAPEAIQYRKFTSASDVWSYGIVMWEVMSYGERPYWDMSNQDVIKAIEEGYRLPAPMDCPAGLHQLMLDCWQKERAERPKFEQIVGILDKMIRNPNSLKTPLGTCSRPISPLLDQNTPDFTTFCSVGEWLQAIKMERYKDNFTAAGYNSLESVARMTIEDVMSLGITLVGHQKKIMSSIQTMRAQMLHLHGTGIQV
# Sequence of Receptor tyrosine-protein kinase erbB-4 (Homo sapiens) (Q15303 whole entry): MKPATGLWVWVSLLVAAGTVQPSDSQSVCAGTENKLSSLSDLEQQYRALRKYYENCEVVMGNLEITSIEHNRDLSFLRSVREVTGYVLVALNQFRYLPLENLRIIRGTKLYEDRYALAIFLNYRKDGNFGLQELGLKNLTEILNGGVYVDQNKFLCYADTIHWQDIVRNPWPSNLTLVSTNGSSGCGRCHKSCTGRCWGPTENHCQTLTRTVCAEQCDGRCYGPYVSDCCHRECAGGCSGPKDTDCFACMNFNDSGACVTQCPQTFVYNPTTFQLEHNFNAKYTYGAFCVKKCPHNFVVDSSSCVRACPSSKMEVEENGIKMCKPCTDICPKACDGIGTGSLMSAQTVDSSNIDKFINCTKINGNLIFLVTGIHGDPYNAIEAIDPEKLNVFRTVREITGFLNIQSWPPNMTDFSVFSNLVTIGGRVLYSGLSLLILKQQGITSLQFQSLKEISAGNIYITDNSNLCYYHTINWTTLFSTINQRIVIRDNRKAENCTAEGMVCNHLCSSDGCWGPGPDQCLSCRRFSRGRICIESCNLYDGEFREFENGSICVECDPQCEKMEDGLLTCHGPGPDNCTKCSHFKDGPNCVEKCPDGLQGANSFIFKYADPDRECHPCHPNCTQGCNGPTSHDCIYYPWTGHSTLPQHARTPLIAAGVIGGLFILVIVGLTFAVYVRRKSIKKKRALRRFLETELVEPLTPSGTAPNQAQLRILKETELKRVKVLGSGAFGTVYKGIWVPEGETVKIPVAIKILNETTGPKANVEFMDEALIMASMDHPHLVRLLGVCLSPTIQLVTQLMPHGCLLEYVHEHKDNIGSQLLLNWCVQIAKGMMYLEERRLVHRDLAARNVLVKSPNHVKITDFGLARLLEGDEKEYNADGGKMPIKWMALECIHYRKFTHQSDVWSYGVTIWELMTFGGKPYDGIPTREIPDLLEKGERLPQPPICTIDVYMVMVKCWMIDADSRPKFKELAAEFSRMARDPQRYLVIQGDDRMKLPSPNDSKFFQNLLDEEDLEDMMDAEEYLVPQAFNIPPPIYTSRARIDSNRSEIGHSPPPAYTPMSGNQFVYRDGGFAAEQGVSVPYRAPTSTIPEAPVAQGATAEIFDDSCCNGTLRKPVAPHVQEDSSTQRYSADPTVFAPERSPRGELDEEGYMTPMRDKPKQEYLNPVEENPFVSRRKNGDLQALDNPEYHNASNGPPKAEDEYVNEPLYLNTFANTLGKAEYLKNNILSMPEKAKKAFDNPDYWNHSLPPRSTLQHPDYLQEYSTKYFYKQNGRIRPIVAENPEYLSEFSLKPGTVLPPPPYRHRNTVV
# Sequence of Ephrin type-A receptor 4 (Homo sapiens) (P54764 whole entry): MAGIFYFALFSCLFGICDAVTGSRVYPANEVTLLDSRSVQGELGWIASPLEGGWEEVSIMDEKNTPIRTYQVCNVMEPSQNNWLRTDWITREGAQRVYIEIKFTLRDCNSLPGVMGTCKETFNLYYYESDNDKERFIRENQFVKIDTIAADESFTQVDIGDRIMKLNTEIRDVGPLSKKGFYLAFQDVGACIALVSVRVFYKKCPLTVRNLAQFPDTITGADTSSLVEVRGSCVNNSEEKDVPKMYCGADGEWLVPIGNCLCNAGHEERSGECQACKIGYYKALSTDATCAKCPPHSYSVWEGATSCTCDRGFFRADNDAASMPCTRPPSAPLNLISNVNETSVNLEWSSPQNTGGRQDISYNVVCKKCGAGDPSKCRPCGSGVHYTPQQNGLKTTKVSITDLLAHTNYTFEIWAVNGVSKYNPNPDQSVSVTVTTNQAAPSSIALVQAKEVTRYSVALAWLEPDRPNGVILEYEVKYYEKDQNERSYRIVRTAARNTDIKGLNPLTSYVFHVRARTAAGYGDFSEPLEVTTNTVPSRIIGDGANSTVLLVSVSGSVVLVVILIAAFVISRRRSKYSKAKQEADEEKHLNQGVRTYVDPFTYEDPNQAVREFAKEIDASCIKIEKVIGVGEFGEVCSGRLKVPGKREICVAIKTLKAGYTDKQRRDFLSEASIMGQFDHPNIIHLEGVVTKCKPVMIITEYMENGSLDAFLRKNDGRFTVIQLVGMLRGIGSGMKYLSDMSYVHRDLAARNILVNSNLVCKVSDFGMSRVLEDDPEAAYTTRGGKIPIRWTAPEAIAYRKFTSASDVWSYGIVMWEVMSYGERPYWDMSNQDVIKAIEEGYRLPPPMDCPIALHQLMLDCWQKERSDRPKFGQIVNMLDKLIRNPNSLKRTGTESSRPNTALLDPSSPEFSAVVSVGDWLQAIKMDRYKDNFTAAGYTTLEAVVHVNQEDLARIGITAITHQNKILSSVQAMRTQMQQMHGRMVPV
compound,measurement,setting,value
CN(C)CCCn1cc(C2=C(c3c[nH]c4ccccc34)C(=O)NC2=O)c2ccccc21,residual activity,[1],82%
same,residual activity,[2],82%
same,residual activity,[3],123%
same,residual activity,[4],103%
same,residual activity,[5],108%
same,residual activity,[6],87%
same,residual activity,[7],120%
same,residual activity,[8],106%
same,residual activity,[9],59%
same,residual activity,[10],119%
same,residual activity,[11],113%
same,residual activity,[12],108% (inactive)
same,residual activity,[13],110%
same,residual activity,[14],124%
same,residual activity,[15],118%
same,residual activity,[16],113%
same,residual activity,[17],86%
same,residual activity,[18],133%
